# Data: paper PMC11062922 (Nature Chemical Biology, 2023)
# Read-outs that look alike come from different tables or passages of the source.
# System: ULK3
# Settings: read-out: apparent Kd, n = 1
substance,measurement,setting,value
Lestaurtinib,potency estimated from few doses,"compound concentrations:100 nM and 1000 nM (sheet 'Lestaurtinib' of Supplementary Table 1),run:Lestaurtinib_02482_R2,Plate:MR011",244 nM
same,potency estimated from few doses,"compound concentrations:100 nM and 1000 nM (sheet 'Lestaurtinib' of Supplementary Table 1),run:Lestaurtinib_02482_R3,Plate:MR011",219 nM
same,potency estimated from few doses,"compound concentrations:100 nM and 1000 nM (sheet 'Lestaurtinib' of Supplementary Table 1),run:Lestaurtinib_02487_R1,Plate:MR012",144 nM
same,potency estimated from few doses,"compound concentrations:100 nM and 1000 nM (sheet 'Lestaurtinib' of Supplementary Table 1),run:Lestaurtinib_02487_R2,Plate:MR012",219 nM
same,potency estimated from few doses,"compound concentrations:100 nM and 1000 nM (sheet 'Lestaurtinib' of Supplementary Table 1),run:Lestaurtinib_02487_R3,Plate:MR012",250 nM
same,potency estimated from few doses,"compound concentrations:100 nM and 1000 nM (sheet 'Lestaurtinib' of Supplementary Table 1),run:Lestaurtinib_02496_R1,Plate:MR013",131 nM
same,potency estimated from few doses,"compound concentrations:100 nM and 1000 nM (sheet 'Lestaurtinib' of Supplementary Table 1),run:Lestaurtinib_02496_R2,Plate:MR013",165 nM
same,potency estimated from few doses,"compound concentrations:100 nM and 1000 nM (sheet 'Lestaurtinib' of Supplementary Table 1),run:Lestaurtinib_02496_R3,Plate:MR013",254 nM
same,potency estimated from few doses,"compound concentrations:100 nM and 1000 nM (sheet 'Lestaurtinib' of Supplementary Table 1),run:Lestaurtinib_02566_R1,Plate:MR014",153 nM
same,potency estimated from few doses,"compound concentrations:100 nM and 1000 nM (sheet 'Lestaurtinib' of Supplementary Table 1),run:Lestaurtinib_02566_R3,Plate:MR014",242 nM
same,potency estimated from few doses,"compound concentrations:100 nM and 1000 nM (sheet 'Lestaurtinib' of Supplementary Table 1),run:Lestaurtinib_02572_R3,Plate:MR015",329 nM
same,potency estimated from few doses,"compound concentrations:100 nM and 1000 nM (sheet 'Lestaurtinib' of Supplementary Table 1),run:Lestaurtinib_02577_R2,Plate:MR016",271 nM
same,potency estimated from few doses,"compound concentrations:100 nM and 1000 nM (sheet 'Lestaurtinib' of Supplementary Table 1),run:Lestaurtinib_02577_R3,Plate:MR016",224 nM
same,potency estimated from few doses,"compound concentrations:100 nM and 1000 nM (sheet 'Lestaurtinib' of Supplementary Table 1),run:Lestaurtinib_02584_R1,Plate:MR017",232 nM
same,potency estimated from few doses,"compound concentrations:100 nM and 1000 nM (sheet 'Lestaurtinib' of Supplementary Table 1),run:Lestaurtinib_02584_R2,Plate:MR017",261 nM
same,potency estimated from few doses,"compound concentrations:100 nM and 1000 nM (sheet 'Lestaurtinib' of Supplementary Table 1),run:Lestaurtinib_02584_R3,Plate:MR017",254 nM
same,potency estimated from few doses,"compound concentrations:100 nM and 1000 nM (sheet 'Lestaurtinib' of Supplementary Table 1),run:Lestaurtinib_02601_R1,Plate:MR018",290 nM
same,potency estimated from few doses,"compound concentrations:100 nM and 1000 nM (sheet 'Lestaurtinib' of Supplementary Table 1),run:Lestaurtinib_02601_R2,Plate:MR018",271 nM
same,potency estimated from few doses,"compound concentrations:100 nM and 1000 nM (sheet 'Lestaurtinib' of Supplementary Table 1),run:Lestaurtinib_02601_R3,Plate:MR018",297 nM
same,potency estimated from few doses,"compound concentrations:100 nM and 1000 nM (sheet 'Lestaurtinib' of Supplementary Table 1),run:Lestaurtinib_02624_R2,Plate:MR020",258 nM
same,potency estimated from few doses,"compound concentrations:100 nM and 1000 nM (sheet 'Lestaurtinib' of Supplementary Table 1),run:Lestaurtinib_02624_R3,Plate:MR020",269 nM
same,potency estimated from few doses,"compound concentrations:100 nM and 1000 nM (sheet 'Lestaurtinib' of Supplementary Table 1),run:Lestaurtinib_02724_R1,Plate:MR021",243 nM
same,potency estimated from few doses,"compound concentrations:100 nM and 1000 nM (sheet 'Lestaurtinib' of Supplementary Table 1),run:Lestaurtinib_02724_R2,Plate:MR021",220 nM
same,potency estimated from few doses,"compound concentrations:100 nM and 1000 nM (sheet 'Lestaurtinib' of Supplementary Table 1),run:Lestaurtinib_02741_R1,Plate:MR023",268 nM
same,potency estimated from few doses,"compound concentrations:100 nM and 1000 nM (sheet 'Lestaurtinib' of Supplementary Table 1),run:Lestaurtinib_02748_R1,Plate:MR024",144 nM
same,potency estimated from few doses,"compound concentrations:100 nM and 1000 nM (sheet 'Lestaurtinib' of Supplementary Table 1),run:Lestaurtinib_02748_R2,Plate:MR024",132 nM
same,potency estimated from few doses,"compound concentrations:100 nM and 1000 nM (sheet 'Lestaurtinib' of Supplementary Table 1),run:Lestaurtinib_02752_R1,Plate:MR025",260 nM
same,potency estimated from few doses,"compound concentrations:100 nM and 1000 nM (sheet 'Lestaurtinib' of Supplementary Table 1),run:Lestaurtinib_02765_R1,Plate:MR026",320 nM
same,potency estimated from few doses,"compound concentrations:100 nM and 1000 nM (sheet 'Lestaurtinib' of Supplementary Table 1),run:Lestaurtinib_02765_R3,Plate:MR026",304 nM
same,potency estimated from few doses,"compound concentrations:100 nM and 1000 nM (sheet 'Lestaurtinib' of Supplementary Table 1),run:Lestaurtinib_02768_R1,Plate:MR028",240 nM
same,potency estimated from few doses,"compound concentrations:100 nM and 1000 nM (sheet 'Lestaurtinib' of Supplementary Table 1),run:Lestaurtinib_02768_R3,Plate:MR028",206 nM
same,potency estimated from few doses,"compound concentrations:100 nM and 1000 nM (sheet 'Lestaurtinib' of Supplementary Table 1),run:Lestaurtinib_02802_R3,Plate:MR029",237 nM
same,potency estimated from few doses,"compound concentrations:100 nM and 1000 nM (sheet 'Lestaurtinib' of Supplementary Table 1),run:Lestaurtinib_02896_R2,Plate:MR030",236 nM
same,potency estimated from few doses,"compound concentrations:100 nM and 1000 nM (sheet 'Lestaurtinib' of Supplementary Table 1),run:Lestaurtinib_02896_R3,Plate:MR030",158 nM
same,potency estimated from few doses,"compound concentrations:100 nM and 1000 nM (sheet 'Lestaurtinib' of Supplementary Table 1),run:Lestaurtinib_03172_R1,Plate:MR031",259 nM
same,potency estimated from few doses,"compound concentrations:100 nM and 1000 nM (sheet 'Lestaurtinib' of Supplementary Table 1),run:Lestaurtinib_03252_R1,Plate:MR032",261 nM
same,potency estimated from few doses,"compound concentrations:100 nM and 1000 nM (sheet 'Lestaurtinib' of Supplementary Table 1),run:Lestaurtinib_03260_R1,Plate:MR033",314 nM
